# Source: PubChem BioAssay (National Center for Advancing Translational Sciences (NCATS))
# Most compounds without a hit are left out; they make up all but 19% or so of the library.
# IL1B secr inh: inhibitors of inflammasome signaling (IL-1 beta secretion) | AID 743279 | 4.7% of 360,000 active | THP-1 LPS/ATP IL-1B secretion, AlphaLISA, 16 h; hits give low values | activity change, % at 57.5 µM; in the data active = activity change below about -50%; inconclusive = mostly about -30% to -49%
#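 THP-1 cells pretreated 1 hr with compounds (up to 57.5 uM final), then stimulated with LPS (250 ng/mL final) plus ATP (1.25 mM final); secreted IL-1B measured by AlphaLISA after 16 hr, decreased signal indicating inhibition.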
# HT1080 IDH1KD tx: HT-1080 IDH1 knockdown cell toxicity (counter line); HT-1080 IDH1 knockdown viability, ATP luminescence, 48 h; Potency, µM (titrated, usually from 46.1 µM), without a hit: at the top dose activity, negative = toxicity, usual class: cytotoxic; 2% of 360,000 active; AID 686971;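 also: potency is read from the fitted curve at half-maximal effect; 0% = DMSO wells and -100% = cell-free medium wells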
#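 HT-1080-IDH1KD cells (IDH1 knocked down), 750/well in RPMI with 5% FBS, treated with compound 48 h at 37 degrees C. Viability by CellTiter-Glo luminescence, normalised to DMSO and no-cell wells; concentration-response curves classed.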
# TDP1 cell noCPT: qHTS for Inhibitors of human tyrosyl-DNA phosphodiesterase 1 (TDP1): qHTS in cells in absence of CPT | DT40 Tdp1-/- hTDP1 cells, no CPT, ATP luminescence, 48 h | Potency, µM (series often up to 46.2 µM), for inactives: at the highest dose activity change, negative = growth inhibition, usual class: inhibitors | 15% of 420,000 active; also: potency is read from the fitted curve at half-maximal effect; nearly all actives have a fitted effect of over 55% in size
#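 Luminescent ATP content (CellTiter-Glo) served as the growth readout. Knockout chicken DT40 cells expressing human TDP1 were exposed to compounds without camptothecin for a minimum 48 hr at 37 °C.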
# TDP1 cell CPT: DT40-hTDP1 cell growth loss with CPT | chicken DT40 Tdp1-/-;hTDP1 cells + 20 nM CPT, ATP luminescence, 48 h | Potency, µM (doses to about 46.2 µM), without a hit: at the top dose activity change, negative = growth inhibition, actives largely listed as inhibitors | 12% of 420,000 active | AID 686979; also: potency is read from the fitted curve at half-maximal effect; nearly all actives have a fitted effect of over 55% in size
#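 Cell growth measured by CellTiter-Glo luminescence after a minimum 48 h, 37 C compound exposure with 20 nM CPT in Tdp1-knockout DT40 cells stably expressing hTDP1, seeded 400/well; qHTS titration format.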
# HT1080NT lethal: kills 2HG-producing HT-1080-NT fibrosarcoma cells. Potency, µM (highest dose often 46.1 µM), inactives show top-dose activity, negative = less viability, hits mostly cytotoxic. 1.6% of 360,000 active. HT-1080-NT fibrosarcoma viability, CellTiter-Glo ATP luminescence, 48 h. AID 686970;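 also: NT is the 2HG producing partner of a matched IDH1 knockdown line; potency is read from the fitted curve at half-maximal effect; 0% = DMSO-treated cells and -100% = media-only wells without cells; nearly all actives have a fitted effect of over 55% in size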
#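 Fibrosarcoma NT cells, 750 per well in 5% FBS RPMI, were exposed to compound for 48 hours. Viability: CellTiter-Glo luminescence.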
# Starred values were filed as active, the others as inactive; ? = inconclusive; . = not tested or not shown; [ ] = dose if it differs, or a comment. Unless noted, calls follow the shape of the dose curve; as a rule, active = well fitted curve in the direction sought with a large enough effect; inconclusive = small, poorly fitted or top-dose-only effect, or another doubt; inactive = no such curve, though single readings can be large; an effect the other way counts as inactive or inconclusive. Unless noted, % is scaled to controls: 0 for no effect and ±100 for the full control effect.
SMILES,IL1B secr inh,HT1080 IDH1KD tx,TDP1 cell noCPT,TDP1 cell CPT,HT1080NT lethal
Cc1cccc(C(=O)NC(=S)N2CCN(C)CC2)c1,2,10µM*,?,?,13µM*
CC(CNC(=O)c1ccc2c(c1)nc1n2CCCCC1)c1ccccc1 (configuration not stated),.,.,?,23µM*,.
COc1cc(C(=O)NCCc2csc(-c3ccc(Cl)cc3)n2)cc(OC)c1OC,.,.,21µM*,?,.
Cc1ccc2nsnc2c1NC(=O)CCl,-24,?,21µM*,?,?
Cc1ccc(S(=O)(=O)Nc2ccc3c(c2)OCCO3)cc1,-8,-20%,?,-25%,-8%
CCOc1cc(/C=C2/C(=O)ON=C2C)cc(Br)c1O,0,6%,?,?,-1%
O=C(Nc1ccccc1)c1cc(C2CCCCN2C(=O)OCCF)on1 (configuration not stated),0,2%,?,-36%,16%
CCOC(=O)C1(C#N)Cc2ccccc2C1,18,5%,7%,8%,0%
COCC(=O)Oc1c(Sc2ccc(C)cc2)c(C)nn1C(C)(C)C,.,.,-24%,-21%,.
O=C1Nc2ccccc2SC(c2ccccc2)C1O (configuration not stated),36,-5%,?,23µM*,2%
Cc1ccnc2nc(C(=O)OCC(=O)N(CC(C)C)C3CCS(=O)(=O)C3)nn12 (configuration not stated),0,-2%,15%,-2%,3%[9.24 µM]
CCOC(=O)c1ccc(N2C(=O)c3n[nH]c(-c4ccco4)c3C2c2ccc(OC)cc2OC)cc1 (configuration not stated),.,.,18µM*,23µM*,.
NC(=O)NC(=O)COC(=O)/C=C/c1cccs1,31,9%,-24%,-2%,0%
COc1cc2c(cc1OC)CN(C(=O)/C=C/c1cccs1)CC2,0,4.1µM*,1µM*,1.5µM*,7.3µM*
COC(=O)[C@@]1(Sc2ccccc2)CC(=O)N[C@@H]1c1ccccc1,77,3%,-22%,8%,16%
COc1cc(O)oc1C=Nc1ccc(C(F)(F)F)cc1,?,?,0%,-11%,?
O=C(Cc1ccccc1)N/N=C/c1ccc2c(c1)OCO2,-10,11%,-27%,11%,4%
O=C(NCc1ccc(F)cc1)c1cc2c(cc1Cl)N1CCCCCC1=NS2(=O)=O,13,-1%,1%,-17%,-3%[9.24 µM]
CCCCCNC(=O)Cc1ccc(S(=O)(=O)N2CCOCC2)s1,1,0%,-5%,12%,-1%
Cc1cc(C(=O)NCCCN2CCOCC2)n(-c2ccccc2)n1,11,2%,-1%,1%,2%
COc1cccc(N2CCN(C(=O)c3ccc4nc[nH]c4c3)CC2)c1,35,2%,10%,-13%,-4%
CCCCCCCCCCCCCCCCCCCCCCO,.,.,1%,6%,.
O=C(COC(=O)[C@@H]1CCCN1C(=O)c1cccs1)Nc1cccc(Cl)c1,0,7%,-1%,-18%,0%
COc1ccc(C(=O)/C=C/c2ccc(N3CCCCC3)c([N+](=O)[O-])c2)c(OC)c1,?,?,21µM*,?,-21%
CC(=O)Nc1ccc(S(=O)(=O)NCCc2csc3nc(-c4ccc(Cl)cc4)nn23)cc1,.,.,16µM*,21µM*,.
SMILES,IL1B secr inh,HT1080 IDH1KD tx,TDP1 cell noCPT,TDP1 cell CPT,HT1080NT lethal
NC(CCc1ccccc1)c1csc(NC(=O)Nc2cccc(C(F)(F)F)c2)n1 (configuration not stated),-57*,21µM*,21µM*,?,16µM*
CCCCCCC(O)(c1ccccc1)C(CN1CCOCC1)c1ccccc1 (configuration not stated),0,0%,23µM*,18µM*,-16%
Cc1cnccn1,.,.,11%,?,.
Cc1ccc2c(CN3CCN(c4ccccc4)CC3)cc(=O)oc2c1,-7,14%,-14%,-4%,24%
CCc1cc2c(N3CCN(C(=O)c4ccco4)CC3)ncnc2s1,-1,-3%,?,?,-10%
Cc1ccc(SCCNC(=S)Nc2ccc(C)c(C)c2)cc1,-28,-7%,?,?,-11%
COc1cc(C2Nc3cccc4cccc(c34)N2)cc(OC)c1OC(C)=O,-20,0%,23µM*,?,-1%
COc1ccc(CCNC(=O)COc2ccc(N(C)S(=O)(=O)c3ccc(Cl)cc3)cc2)cc1,-14,-10%,?,23µM*,-2%
COC(=O)/C=C/c1cnc2ccccc2c1,-17,14%,?,-26%,1%
COc1ccc2[nH]c3c(c2c1)CCN1C(=O)C(CC(=O)NCCC2=CCCCC2)C[C@H](C(=O)N2CCCCC2)[C@@]31C (some centres not stated),-52*,11%,18µM*,23µM*,2%
NCCNS(=O)(=O)c1cccc2cnccc12,.,.,18µM*,27µM*,.
OC(CNC1CCCC1)COc1ccc(-c2ccccc2)cc1 (configuration not stated),-63*,?,?,?,?
CCc1cc2c(=O)c(-c3ccc4c(c3)OCO4)coc2c(CN(C)C)c1O,-2,-1%,3.7µM*,2.1µM*,0%
CCCN(Cc1nnc(-c2ccccc2Cl)o1)C(=O)c1cc([N+](=O)[O-])cc([N+](=O)[O-])c1,-8,-7%,6.5µM*,6.5µM*,-15%
COc1ccc(-c2ccc(SCC(=O)c3cccs3)nn2)cc1OC,-18,-13%,16µM*,?,-3%
